Reference: PubChem BioAssay (NCI)
This is part of a sample that, as a whole, favours compounds with a hit. Of some 79,000 tested, about 15% had one in any assay. Values without a mark were called inactive. Calls of active or inactive are those of the source. Cut-off read from the data, not from the text of the source: active = growth inhibition above about 70%; inactive = the rest.

Legend:
[1] = NCI Yeast Anticancer Drug Screen. Data for the rad50 strain (AID 155);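 note: 0% = growth of vehicle-only cultures of the same strain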; conditions: S. cerevisiae rad50 strain growth inhibition; at 50.0 µM; stronger effect = higher value
How it was run: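 Growth of the mutant yeast was measured after compound exposure and referenced to vehicle-treated cultures.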

[2] = NCI Yeast Anticancer Drug Screen. Data for the mec2-1 strain (AID 157); conditions: S. cerevisiae mec2-1 strain, at 50.0 µM, stronger effect = higher value
How it was run: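 Each compound was tested on mec2-1 yeast, a strain altered in DNA damage repair or cell cycle control. Growth inhibition is reported relative to vehicle.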

[3] = NCI Yeast Anticancer Drug Screen. Data for the sgs1 mgt1 strain (AID 161);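 note: 0% = growth of cultures given vehicle only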; conditions: S. cerevisiae sgs1 mgt1 strain, at 50.0 µM, stronger effect = higher value
How it was run: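 Mutant yeast exposed to compound; growth scored against vehicle-only wells.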

[4] = NCI Yeast Anticancer Drug Screen. Data for the cln2 rad14 strain (AID 165);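 note: 0% = growth equal to vehicle treated cultures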; conditions: S. cerevisiae cln2 rad14 strain, at 50.0 µM, stronger effect = higher value
How it was run: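 Test compounds were added to cln2 rad14 yeast cultures; inhibition of growth was then determined by comparison with vehicle treatment.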

[5] = NCI Yeast Anticancer Drug Screen. Data for the bub3 strain (AID 167); conditions: S. cerevisiae bub3 mutant strain, at 50.0 µM, stronger effect = higher value
How it was run: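 Whole-cell yeast assay. The mutant strain was incubated with compounds, and growth inhibition was determined by comparison with vehicle-treated cells.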

[6] = NCI Yeast Anticancer Drug Screen. Data for the mlh1 rad18 strain (AID 175); conditions: S. cerevisiae mlh1 rad18 strain growth inhibition; at 50.0 µM; stronger effect = higher value
How it was run: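 Inhibition values reflect reduced growth of mutant yeast versus vehicle-treated controls following compound exposure; the mutations affect DNA damage repair.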

Compound | growth inhibition [1] | growth inhibition [2] | growth inhibition [3] | growth inhibition [4] | growth inhibition [5] | growth inhibition [6]
N#CC(C#N)=CC(C#N)C#N | -10% | -4.3% | -12.2% | -65.1% | 5.1% | -11.7%
CCOC(=O)c1ccc(Nc2nc3ccccc3o2)cc1 | 5% | -7.6% | 9.05% | -14.2% | -0.95% | 1.7%
CN(C=O)c1ccccc1 | 3.6% | 1.8% | 6.15% | 11.7% | 2.05% | 3.05%
O=C(OCC(O)C(O)C(O)COC(=O)c1ccccc1)c1ccccc1 (stereo not given) | -11.6% | -5.05% | -25.4% | -23.6% | -22.8% | -13.1%
O=C(CC(c1ccccc1)N1CCCCC1)OCC1CCCO1 (stereo not given) | -0.85% | -13.7% | -4.1% | -44.5% | -1.85% | 14.3%
O=C1C(Cl)C(c2cccc(O)c2)N1n1cnc2ccccc2c1=O (stereo not given) | -25.1% | -4.15% | -7.5% | -8% | -19.4% | -0.95%
CCOC(=O)C(C(C)=O)C(NO)C(Cl)(Cl)Cl (stereo not given) | 5.4% | 13.6% | 3.4% | 17.1% | 2.2% | -3.05%
Cc1c(C)c2cc(Br)ccc2[nH]c1=O | 18.9% | -6.2% | -10.2% | 6.45% | 6.7% | 2.45%
CCOC(=O)C1OC1(C)c1ccc(Cl)cc1 (stereo not given) | 6.1% | 3.8% | -0.7% | 5.25% | -5.8% | 0.6%
CN(C)C(=O)C1CCC(CC2CCCCC2)CC1 (stereo not given) | 99.1% (active) | 99.2% (active) | 99% (active) | 96.3% (active) | 98.3% (active) | 80.9% (active)
NC(C(=O)O)c1ccc(C(=O)O)cc1 (stereo not given) | 30.7% | 15.6% | -5.55% | 18.8% | -7.6% | 20.5%
Nc1cn(Cc2ccccc2)c2nc(/C=C3/C=CC=CC3=O)c(O)n12 | 2.25% | 1.75% | -6.9% | -5.45% | 0.9% | 8.85%
CC1=CC(=O)/C(=C\c2ccc3c(c2)OCO3)C(C)(C)C1 | -23.1% | -8.45% | 4.5% | -19.4% | 52.3% | -1.5%
COc1ccc(C(C)=O)c(O)c1OC | -3.3% | 4.7% | 9.1% | -3.35% | -3.1% | 3%
CN(C)CC(CN(C)C)C(O)c1ccccc1 (stereo not given) | 2.4% | -11.5% | -6.35% | 12% | -4.8% | -13.1%
OCC1OC(n2ncc3c(Nc4ccccc4)ncnc32)C(O)C1O (stereo not given) | 17.1% | 18.3% | 6.75% | -5.7% | 6.9% | 17.9%
O=C(Cc1n[nH]c(=S)nc1CC(=O)c1ccccc1)c1ccccc1 | -2.05% | 0.85% | 5.2% | -17.5% | -27.9% | 7.4%
COC[C@@H](N=Cc1ccc(OC)cc1)C(C)C | -12.2% | -19.4% | -49.6% | -28.8% | 25.9% | -30.5%
NC(=O)c1ccc(Cl)c([N+](=O)[O-])c1 | 8.2% | 2.85% | -7.3% | 6.45% | -31.3% | 2.15%
C/C(=N\NC(=O)c1ccncc1)c1ccc(Cl)cc1Cl | 5.85% | 7.15% | 0.55% | 1.95% | 4.65% | 8.5%
